Test results from PubChem BioAssay (NCI).
About 79,000 compounds went through this panel and 15% of them were active in at least one assay; those are over-represented in the sample as a whole. Activity calls are given as the source filed them. Rule as the data show it: active = growth inhibition above about 70%; inactive = the rest.

Assays:
[1] = NCI Yeast Anticancer Drug Screen. Data for the rad52 strain (AID 147);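 also: 0% = growth of vehicle-treated control cultures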; conditions: S. cerevisiae rad52 mutant growth inhibition, hits give high values
How it was run: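 Genetically altered yeast (DNA damage repair defect) treated with compound; inhibition calculated relative to vehicle.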

[2] = NCI Yeast Anticancer Drug Screen. Data for the wt1 strain (AID 149);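 also: 0% = growth of vehicle-treated wt1 cultures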; conditions: S. cerevisiae wt1 strain (SPY 50644) growth inhibition, hits give high values
How it was run: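 Yeast wt1 strain exposed to compounds; growth inhibition measured relative to vehicle-treated controls.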

[3] = NCI Yeast Anticancer Drug Screen. Data for the rad50EPP+ strain (AID 151);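 also: 0% = growth of vehicle-treated control cultures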; conditions: S. cerevisiae rad50 mutant strain, hits give high values
How it was run: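 Strain rad50EPP+; compound exposure; % growth inhibition vs vehicle.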

[4] = NCI Yeast Anticancer Drug Screen. Data for the mgt1 strain (AID 153); conditions: S. cerevisiae mgt1 mutant growth inhibition, hits give high values
How it was run: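 Read-out: yeast growth inhibition vs vehicle control. Strain mgt1, drawn from a panel altered in DNA damage repair or cell cycle control.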

[5] = NCI Yeast Anticancer Drug Screen. Data for the mec2-1 strain (AID 157); conditions: S. cerevisiae mec2-1 strain, hits give high values
How it was run: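 Cells of the genetically defined mec2-1 yeast strain are incubated with test compound. Inhibition of growth is calculated against vehicle-treated controls.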

[6] = NCI Yeast Anticancer Drug Screen. Data for the rad14 strain (AID 159);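 also: 0% = growth of vehicle-treated control cultures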; conditions: S. cerevisiae rad14 strain growth inhibition, hits give high values
How it was run: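 Yeast cells carrying a defined DNA-repair defect were exposed to compounds, and growth inhibition was calculated relative to vehicle-treated control cultures.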

[7] = NCI Yeast Anticancer Drug Screen. Data for the sgs1 mgt1 strain (AID 161);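 also: 0% = growth of cultures given vehicle only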; conditions: S. cerevisiae sgs1 mgt1 strain, hits give high values
How it was run: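 Read-out: growth inhibition vs vehicle controls. Cells: mutant yeast strain deficient in DNA damage repair.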

[8] = NCI Yeast Anticancer Drug Screen. Data for the CLN2oe strain (AID 163);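 also: 0% = growth of vehicle-only control cultures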; conditions: S. cerevisiae CLN2oe strain, hits give high values
How it was run: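 Strain altered in cell-cycle control, incubated with compound; growth compared to solvent-treated controls.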

[9] = NCI Yeast Anticancer Drug Screen. Data for the cln2 rad14 strain (AID 165);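 also: 0% = growth equal to vehicle treated cultures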; conditions: S. cerevisiae cln2 rad14 strain, hits give high values
How it was run: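 The screen exposed genetically defined yeast (cln2 rad14) to test compounds and scored growth inhibition relative to vehicle-treated controls.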

[10] = NCI Yeast Anticancer Drug Screen. Data for the bub3 strain (AID 167); conditions: S. cerevisiae bub3 mutant strain, hits give high values
How it was run: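 Compounds were applied to a genetically altered yeast strain carrying a cell-cycle control defect. Growth inhibition was scored against vehicle-treated controls.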

[11] = NCI Yeast Anticancer Drug Screen. Data for the mlh1 strain (AID 171);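 also: 0% = growth of vehicle-treated control cultures of the same strain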; conditions: S. cerevisiae mlh1 strain growth inhibition, hits give high values
How it was run: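 Yeast screen: mutant strain plus compound, growth scored against vehicle control wells.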

[12] = NCI Yeast Anticancer Drug Screen. Data for the sgs1 strain (AID 173);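 also: 0% = growth of vehicle-only control cultures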; conditions: S. cerevisiae sgs1 mutant, hits give high values
How it was run: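 Inhibition of yeast growth served as the measure. The mutant strain was treated with each compound, and growth was normalised to cultures receiving vehicle alone.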

[13] = NCI Yeast Anticancer Drug Screen. Data for the mlh1 rad18 strain (AID 175); conditions: S. cerevisiae mlh1 rad18 strain growth inhibition, hits give high values
How it was run: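 Compound-treated yeast growth, normalised to vehicle controls. Strain bears defined DNA repair mutations.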

[14] = NCI Yeast Anticancer Drug Screen. Data for the rad18 strain (AID 177); conditions: S. cerevisiae rad18 mutant growth inhibition, hits give high values
How it was run: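 Inhibition values reflect reduced yeast growth compared with vehicle-treated controls, using a strain engineered with a DNA damage repair defect.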

[15] = NCI Yeast Anticancer Drug Screen. Data for the rad50 strain (AID 155);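 also: 0% = growth of vehicle-only cultures of the same strain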; conditions: S. cerevisiae rad50 strain growth inhibition, hits give high values
How it was run: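 Yeast carrying a defined DNA repair defect were exposed to test compounds, and growth was compared with vehicle-treated controls to give percent inhibition.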

[16] = NCI Yeast Anticancer Drug Screen. Data for the wt2 strain (AID 169);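 also: 0% = growth of vehicle-treated yeast cultures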; conditions: S. cerevisiae wt2 strain growth inhibition, hits give high values
How it was run: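 Steps: yeast strain treated with compound; growth recorded; inhibition calculated relative to cultures given vehicle alone.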

[17] = at 5.0 µM (retest, dose inferred, filed as 0.5)
[18] = at 50.0 µM (retest, dose inferred, filed as 5.0)

Measured: growth inhibition

CCC(C)OC(=O)Nc1ccc(C)c(NC(=O)OC(C)CC)c1 (stereo not drawn)
inactive: [1]; at 1.2 µM -1% | [1]; at 3.7 µM -1% | [1]; at 11.0 µM 3% | [1]; at 33.0 µM 9% | [2]; at 1.2 µM -3% | [2]; at 3.7 µM 0% | [2]; at 11.0 µM -5% | [2]; at 33.0 µM 2% | [3]; at 1.2 µM -2% | [3]; at 3.7 µM -5% | [3]; at 11.0 µM -1% | [3]; at 33.0 µM 11% | [4]; at 1.2 µM -2% | [4]; at 3.7 µM -2% | [4]; at 11.0 µM -1% | [4]; at 33.0 µM 1% | [5]; at 1.2 µM -2% | [5]; at 3.7 µM 0% | [5]; [17] -11% | [5]; at 11.0 µM -2% | [5]; at 33.0 µM 2% | [5]; [18] 18% | [6]; at 1.2 µM 0% | [6]; at 3.7 µM 2% | [6]; at 11.0 µM 1% | [6]; at 33.0 µM 6% | [7]; [17] 1% | [8]; at 1.2 µM 3% | [8]; at 3.7 µM 2% | [8]; at 11.0 µM 7% | [8]; at 33.0 µM 22% | [9]; [17] -4% | [10]; at 1.2 µM -3% | [10]; at 3.7 µM -2% | [10]; [17] 2% | [10]; at 11.0 µM -3% | [10]; at 33.0 µM 4% | [11]; at 1.2 µM -1% | [11]; at 3.7 µM -3% | [11]; at 11.0 µM -5% | [11]; at 33.0 µM 2% | [12]; at 1.2 µM -5% | [12]; at 3.7 µM -5% | [12]; at 11.0 µM -5% | [12]; at 33.0 µM 9% | [13]; [17] 12% | [14]; at 1.2 µM -4% | [14]; at 3.7 µM -5% | [14]; at 11.0 µM -8% | [14]; at 33.0 µM 6%
active: [1]; at 100.0 µM 96% | [2]; at 100.0 µM 73% | [3]; at 100.0 µM 74% | [4]; at 100.0 µM 96% | [5]; at 50.0 µM 76% | [5]; at 100.0 µM 90% | [6]; at 100.0 µM 94% | [7]; [18] 85% | [7]; at 50.0 µM 79.4% | [8]; at 100.0 µM 95% | [9]; [18] 74% | [9]; at 50.0 µM 80% | [10]; [18] 83% | [10]; at 50.0 µM 75% | [10]; at 100.0 µM 94% | [11]; at 100.0 µM 96% | [12]; at 100.0 µM 96% | [13]; [18] 89% | [13]; at 50.0 µM 79.5% | [14]; at 100.0 µM 96%

COc1cccc2c1C(=O)c1c(O)c3c(c(O)c1C2=O)CC(O)(C(O)CO)CC3OC1CC(N2CCOCC2)C(O)C(C)O1 (stereo not drawn)
inactive: [15]; at 50.0 µM 56.9% | [7]; [17] 22% | [9]; [17] 18% | [9]; [18] 61% | [10]; [17] 25%
active: [1]; at 1.2 µM 96% | [1]; at 3.7 µM 96% | [1]; at 11.0 µM 96% | [1]; at 33.0 µM 96% | [1]; at 100.0 µM 96% | [2]; at 1.2 µM 96% | [2]; at 3.7 µM 96% | [2]; at 11.0 µM 97% | [2]; at 33.0 µM 97% | [2]; at 100.0 µM 97% | [3]; at 1.2 µM 84% | [3]; at 3.7 µM 96% | [3]; at 11.0 µM 97% | [3]; at 33.0 µM 97% | [3]; at 100.0 µM 97% | [4]; at 1.2 µM 97% | [4]; at 3.7 µM 97% | [4]; at 11.0 µM 97% | [4]; at 33.0 µM 98% | [4]; at 100.0 µM 97% | [15]; at 1.2 µM 96% | [15]; at 3.7 µM 97% | [15]; [17] 98% | [15]; at 11.0 µM 97% | [15]; at 33.0 µM 97% | [15]; [18] 98% | [15]; at 100.0 µM 97% | [5]; at 1.2 µM 97% | [5]; at 3.7 µM 97% | [5]; [17] 99% | [5]; at 11.0 µM 98% | [5]; at 33.0 µM 98% | [5]; [18] 99% | [5]; at 50.0 µM 91.3% | [5]; at 100.0 µM 98% | [7]; [18] 90% | [7]; at 50.0 µM 91.5% | [8]; at 1.2 µM 96% | [8]; at 3.7 µM 97% | [8]; at 11.0 µM 97% | [8]; at 33.0 µM 98% | [8]; at 100.0 µM 98% | [9]; at 50.0 µM 90.8% | [10]; at 1.2 µM 98% | [10]; at 3.7 µM 98% | [10]; at 11.0 µM 98% | [10]; at 33.0 µM 98% | [10]; [18] 93% | [10]; at 50.0 µM 93.5% | [10]; at 100.0 µM 98% | [16]; at 1.2 µM 96% | [16]; at 3.7 µM 97% | [16]; at 11.0 µM 96% | [16]; at 33.0 µM 97% | [16]; at 100.0 µM 98% | [11]; at 1.2 µM 97% | [11]; at 3.7 µM 97% | [11]; at 11.0 µM 97% | [11]; at 33.0 µM 98% | [11]; at 100.0 µM 98% | [13]; [17] 99% | [13]; [18] 98% | [13]; at 50.0 µM 91.1% | [14]; at 1.2 µM 96% | [14]; at 3.7 µM 96% | [14]; at 11.0 µM 97% | [14]; at 33.0 µM 97% | [14]; at 100.0 µM 98%

O=[N+]([O-])c1cc(Cl)cnc1Br
active: [1]; at 11.0 µM 75% | [1]; at 33.0 µM 92% | [1]; at 100.0 µM 97% | [3]; at 3.7 µM 71% | [3]; at 11.0 µM 88% | [3]; at 33.0 µM 96% | [3]; at 100.0 µM 98% | [15]; at 11.0 µM 81% | [15]; at 33.0 µM 90% | [15]; [18] 82% | [15]; at 50.0 µM 88.5% | [15]; at 100.0 µM 98%
inactive: [1]; at 1.2 µM 23% | [1]; at 3.7 µM 46% | [2]; at 1.2 µM 1% | [2]; at 3.7 µM 4% | [2]; at 11.0 µM 7% | [2]; at 33.0 µM 8% | [2]; at 100.0 µM 20% | [3]; at 1.2 µM 35% | [4]; at 1.2 µM 2% | [4]; at 3.7 µM 1% | [4]; at 11.0 µM 4% | [4]; at 33.0 µM 12% | [4]; at 100.0 µM 19% | [15]; at 1.2 µM 28% | [15]; at 3.7 µM 47% | [15]; [17] -49% | [6]; at 1.2 µM 4% | [6]; at 3.7 µM 1%
